Compounds with a hit are over-represented: about 10% of the library has one in this group of screens.
GLA spleen mod = inhibitors or activators of human alpha-galactosidase in spleen homogenate | P06280 | human spleen homogenate, 4MU-alpha-Gal fluorescence, 40 min | Potency, µM (doses to about 80 µM), inactives show at the top dose activity change, negative = inhibition, hits mostly inhibitors | hit rate 0.008% among 240,000 | AID 2107;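 note: potency is the fitted concentration of half-maximal effect; 0% = enzyme with vehicle and -100% = no enzyme basal signal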
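Human spleen homogenate (1 ug) was the enzyme source, with 4-methylumbelliferyl-alpha-D-galactopyranoside (1 mM final) in pH 5.0 citrate buffer with 0.01% Tween-20. Compounds were titrated; after 40 min at 37C, NaOH/glycine stop, 4-MU fluorescence read; AC50 from Hill fits.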
ALOX12 inhib = inhibitors of human 12-lipoxygenase (ALOX12) | hit rate 0.12% among 150,000 | P18054 | purified 12-hLO, xylenol orange hydroperoxide absorbance | Potency, µM (doses to about 57.1 µM), for inactives: at the top dose activity change, negative = inhibition, hits mostly inhibitors | AID 1452; note: potency is the fitted concentration of half-maximal effect; nearly all actives have a fitted effect of over 55% in size
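150 nM 12hLO, 25 mM Hepes pH 7.0 + 0.01% Triton X-100; cpd preinc 15 min RT; 40 uM arachidonic acid, 30 min RT; Fe-XO 30 min; A573/A405 ratio as read-out.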
GLA inh pH 4.5 = alpha-galactosidase A (human) inhibition, pH 4.5; activity change, negative = inhibition, % at 105 µM; AID 1467; 230,000 tested, under 10 active; purified enzyme, 4-MU-alpha-Gal fluorescence, pH 4.5; P06280;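 note: 0% = full activity with enzyme and -100% = basal without enzyme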
ALDH1A1 block = inhibitors of human aldehyde dehydrogenase 1A1; P00352; hit rate 7.3% among 220,000; Potency, µM (highest dose often 75.3 µM), inactives show at the top dose activity, negative = inhibition, most hits filed as inhibitors; Purified ALDH1A1, NADH fluorescence, propionaldehyde substrate; active = well fitted inhibition curve with a large enough effect, not every such curve was filed as active; inconclusive = small, poorly fitted or top-dose-only effect, or another doubt; inactive = no such curve, though single readings can be large or run the other way;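 note: potency is the fitted concentration of half-maximal effect; plate controls were no enzyme wells and a reference inhibitor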
Target sequence (P00352 whole entry, looked up): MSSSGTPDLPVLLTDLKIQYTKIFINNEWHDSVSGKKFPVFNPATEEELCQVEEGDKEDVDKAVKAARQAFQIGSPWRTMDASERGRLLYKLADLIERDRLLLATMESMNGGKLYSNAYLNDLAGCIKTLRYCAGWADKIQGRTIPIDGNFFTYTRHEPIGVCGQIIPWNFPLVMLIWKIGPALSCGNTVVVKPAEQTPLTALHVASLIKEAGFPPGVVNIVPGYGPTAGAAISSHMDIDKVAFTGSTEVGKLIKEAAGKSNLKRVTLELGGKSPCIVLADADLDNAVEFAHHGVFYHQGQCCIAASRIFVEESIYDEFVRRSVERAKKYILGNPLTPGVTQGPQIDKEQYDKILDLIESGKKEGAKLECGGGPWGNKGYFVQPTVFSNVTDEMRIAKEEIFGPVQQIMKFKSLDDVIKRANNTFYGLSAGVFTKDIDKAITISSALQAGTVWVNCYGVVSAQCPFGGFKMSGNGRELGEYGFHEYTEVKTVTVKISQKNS
PNC inhibitor = inhibitors of perinucleolar compartment assembly; hit rate 3.1% among 140,000; PC3M PTB-GFP, PNC prevalence imaging, 16 h; active compounds read low; activity change (PNC), negative = inhibition, % at 10 µM;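 active = readout at or below -70, meaning at least 70% loss of cells showing the perinucleolar compartment, a nuclear body marking cancer cells; inconclusive = readout between -30 and a set limit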;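 note: plate controls were DMSO wells for no effect and camptothecin positive control wells for full effect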
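Compounds are pinned in duplicate onto adhered PC3M cells stably expressing GFP-tagged PTB and incubated 16 h at 37 C. Cells are then fixed, nuclei stained with Hoechst, and PNC-positive cells counted.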
HPGD inh = HPGD (human) dehydrogenase inhibition. AID 894. Potency, µM, for inactives: at the highest dose activity change, negative = inhibition, hits mostly inhibitors. P15428. hit rate 4.3% among 150,000. purified HPGD, NADH fluorescence kinetic, PGE2 substrate; active = well fitted inhibition curve with a large enough effect, not every such curve was filed as active; inconclusive = small, poorly fitted or top-dose-only effect, or another doubt; inactive = no such curve, though single readings can be large or run the other way; note: potency is the fitted concentration of half-maximal effect
Target sequence (P15428 whole entry, looked up): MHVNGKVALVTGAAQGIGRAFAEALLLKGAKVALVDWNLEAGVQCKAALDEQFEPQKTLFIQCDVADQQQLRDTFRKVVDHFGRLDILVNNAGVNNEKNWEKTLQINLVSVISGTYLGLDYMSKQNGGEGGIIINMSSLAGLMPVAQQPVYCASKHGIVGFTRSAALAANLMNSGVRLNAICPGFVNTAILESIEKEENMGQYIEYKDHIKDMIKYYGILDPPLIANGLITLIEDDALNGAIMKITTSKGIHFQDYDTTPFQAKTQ
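NADH formation kinetics: reaction with 30 uM PGE2 and 1 mM NAD+ (final), 20 nM enzyme, Tris-HCl pH 8 with Tween 20, after 15 min compound preincubation at room temperature. Fluorescence change, last versus first of five reads.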
* = called active by the depositor; ? = inconclusive; · = no result given; [ ] = remark or other dose. Unless noted, calls come from the whole dose curve; as a rule, active = well fitted curve in the direction sought with a large enough effect; inconclusive = small, poorly fitted or top-dose-only effect, or another doubt; inactive = no such curve, though single readings can be large; an effect the other way counts as inactive or inconclusive. Unless noted, % is set by controls: 0 for no effect and ±100 for the full control effect.

SMILES	GLA spleen mod	ALOX12 inhib	GLA inh pH 4.5	ALDH1A1 block	PNC inhibitor	HPGD inh
N#Cc1c(-c2ccc(Br)cc2)nc2n(c1=O)CCCS2	3.0%	-1.9%	-3.4	35.5µM*	?	28.2µM*
CCN(CC)C(=O)CSc1nc(N)c2c3c(sc2n1)CC(C)CC3 (stereo not given)	4.2%	-1.3%	1.3	-12.2%	19.9	14.1µM*
COCCNC(=O)CCCCCn1c(=S)[nH]c2ccccc2c1=O	2.9%	-2.3%	3.8	3.1%	127.6	12.6µM*
CCn1c(=O)cc(OCC(=O)N(C)C2CCCCC2)c2ccccc21	10.0%	-2.5%	-1.0	20µM*	-19.0	-10.4%
CC(=O)NS(=O)(=O)c1ccc(NC(=O)c2cc(-c3ccc(C)c(C)c3)nc3ccccc23)cc1	4.8%	-6.0%	6.2	-7.8%	-96.3*	-23.2%
CCOC(=O)N1N=C(CC)CC1(O)C(F)(F)F (stereo not given)	5.4%	-1.0%	0.6	6.3%	-85.9*	2.5%
CC1(C(=O)Nc2nnc(SCc3ccccc3)s2)Cc2ccccc2C(=O)O1 (stereo not given)	16.1%	-4.2%	-4.9	?	?	28.2µM*
O=C(CSC1=NC2(CCCCCC2)N=C1c1ccccc1)Nc1ccc2c(c1)OCCO2	0.0%	-7.2%	0.4	22.4µM*	-118.9*	-14.3%
CC(C)CC1C(C#N)=C(N)Oc2n[nH]c(-c3ccccc3)c21 (stereo not given)	-1.5%	-8.6%	-5.6	?	-100.0*	-15.4%
CC(=O)Nc1ccc2nc(NS(=O)(=O)c3ccc(C)cc3)sc2c1	7.9%	·	3.6	-0.7%	·	·
COc1ccc(NC(=O)CSc2nnc(-c3ccccc3Cl)n2Cc2ccco2)c(OC)c1	3.9%	-8.4%	-11.1	14.1µM*	10.7	·
Cc1ccc(F)cc1-c1ccc(C(=O)N=C(N)N)o1	7.1%	·	·	·	·	·
COCCn1cc(C(=O)NCCCN2CCC(C)CC2)c2c3ccccc3n(C)c2c1=O	7.4%	2.6%	11.5	?	-12.8	?
COc1ccc(C(=O)O/N=C(\N)c2ccccn2)c(OC)c1	-8.0%	·	-5.9	·	·	·
Cn1c(=O)c([N+](=O)[O-])c(NCCc2ccccc2)c2ccccc21	3.6%	-4.9%	5.7	-8.1%	?	15.8µM*
Cc1c(Cc2ccccc2)c(=O)oc2cc(O)cc(O)c12	15.1%	·	5.1	?	·	·
CC1Cc2c(COc3ccccc3)nc3c(c2CO1)CN(CCOc1ccccc1)CC3 (stereo not given)	-3.4%[17.5 µM]	·	·	10.8%[13.5 µM]	·	·
C/C(=N\O)C1/C(=N/O)CC2C1C2(C)C (stereo not given)	-28.7%	-4.3%	-7.5	-1.6%	20.4	-6.1%
O=C(c1ccccc1Br)N1CCN(c2ccc([N+](=O)[O-])c(N3CCOCC3)c2)CC1	6.2%	·	-7.0	7.94µM*	·	·
CNc1nc2[nH]c(=O)c3c(c2s1)OC(N)=C(C#N)C3c1cccc(F)c1 (stereo not given)	-23.4%	-14.2%	-4.4	7.08µM*	-12.9	?
O=C(CCCCCCN1C(=O)c2ccccc2C1=O)NC1CCCCC1	-4.1%	-0.7%	2.1	-3.5%	1.7	4.47µM*
CCCCC[C@H](O)CC[C@H]1[C@H](O)CC(=O)[C@@H]1CCCCCCC(=O)O	-1.1%	1.0%	-4.6	5.7%	·	-7.6%
CC(C)(C)C1CCc2onc(C(=O)N3CCOCC3)c2C1 (stereo not given)	7.3%	1.9%	-1.9	25.1µM*	-10.1	-16.2%
COc1ccc(NC(=S)NNC(=O)Cn2nc([N+](=O)[O-])cc2C)cc1	2.8%	-4.4%	-0.2	-3.9%	-24.5	-6.2%
O=C(c1ccco1)n1c(=S)nc2ccccn21	4.7%	-4.5%	7.0	20µM*	-12.9	11.2µM*
SMILES	GLA spleen mod	ALOX12 inhib	GLA inh pH 4.5	ALDH1A1 block	PNC inhibitor	HPGD inh
Cn1cc(-c2nc3cnc(N4CCNCC4)nc3n(Cc3ccc(F)cc3)c2=O)c2ccccc21	20.1%	·	·	-7.7%	·	·
COC(=O)C1=CN(C)C=C(C(=O)OC)C1c1ccccc1Cl	?	-1.6%	?	?	-108.9*	?
CCC(C)Sc1nc2c(c(=O)[nH]c(=O)n2C)n1Cc1ccc(Cl)cc1 (stereo not given)	8.9%	-9.0%	7.9	8.91µM*	-16.8	-6.6%
COC(=O)c1cccc(NC(=O)NC23CC4CC(CC(C4)C2)C3)c1	5.6%	-3.5%	-18.8	31.6µM*	?	?
O=C(NC1CCN(C(=O)N2c3ccccc3Sc3ccccc32)CC1)c1ccccc1F	2.4%	?	-3.2	11.2µM*	-9.1	-10.4%
C=CCN1C(=O)/C(=C/C=C2/N(CC)c3ccc(S(=O)(=O)N(C)C)cc3N2CC)SC1=S	2.4%	·	4.0	2.82µM*	·	·
CC(=O)C1=C(C)NC(SCC(=O)c2ccc(Cl)cc2Cl)=C(C#N)C1c1ccco1 (stereo not given)	-2.8%	?	-7.3	?	?	?
CC(=O)CSc1nc2ccccc2s1	-15.8%	0.0%	-0.8	-14.7%	32.3	-11.3%
CCN=C1SC(C(=O)Nc2cccc(C)c2)CC(=O)N1CC (stereo not given)	-17.5%	1.6%	-7.6	-2.8%	-23.1	-4.3%
CC(O)Cn1cnc2c1c(=O)n(C)c(=O)n2C (stereo not given)	-4.3%	0.2%	4.4	4.6%	-114.6*	-0.3%
COc1ccc(OC)c(N(CC(=O)Nc2cccnc2)S(C)(=O)=O)c1	-4.9%	0.4%	-1.5	4.5%	18.0	-1.6%
NCCSCCC(=O)O	·	-0.5%[11.4 µM]	·	6.5%[13.5 µM]	·	-9.8%
CCOc1ccccc1Nc1cc(C)nc2nnnn12	-1.8%	·	4.0	?	·	·
Cc1ccc(C2=[N+]([O-])C3(CCCCC/C3=N\O)N(O)C2(C)C)o1 (stereo not given)	-1.1%	-8.8%	-8.9	28.2µM*	-11.2	-14.5%
CCOC(=O)c1sc2nc3n(c(=O)c2c1C)CCC3	2.2%	-5.2%	5.3	-10.6%	24.1	-11.0%
Cc1nnc(SCC2=C(C(=O)O)N3C(=O)C(NC(=O)C(C)n4nc(C(F)(F)F)cc4C)C3SC2)s1 (stereo not given)	-15.1%	·	-7.2[21.1 µM]	?	·	·
CCN(CC)S(=O)(=O)c1ccc(O)c(NC(=O)c2ccc(N3CCOCC3)c([N+](=O)[O-])c2)c1	0.4%	0.0%	-4.4	0.708µM*	28.4	31.6µM*
CC(=O)C1=C(C)NC(SCc2ccc(C#N)cc2)=C(C#N)C1c1ccco1 (stereo not given)	-2.0%	-2.2%	-1.9	22.4µM*	?	-5.4%
CCCCn1c(SCC(=O)c2ccc(OCC)cc2)nc2cc(S(N)(=O)=O)ccc21	8.2%	-12.3%	3.2	35.5µM*	37.7	-8.6%
